Reference: the supplement of paper PMC10849652
The full data set covers some 7,900 targets. This sample favours those with a hit. About 0.6% of all pairs of compound and target were hits.

compound: COc1cccc2cc(-c3nc([C@H]4CC[C@H](C(=O)O)CC4)n4ncnc(N)c34)[nH]c12; test: log2 fold change, soluble protein after heating vs DMSO (PISA); higher = thermal stabilisation; K562 cells, 10 uM, 30 min; active = over 0.2 and 3.5 SD of the protein, either way, in both replicates (recomputed)
In short: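 Quantification of soluble protein used TMTpro 16plex LC-MS/MS, with channel sums equalised. Samples were the supernatant after 21,000xg for 90 min of pooled aliquots from K562 cells (2×10^6 cells/mL) treated with 10 μM compound for 30 min, heated for 3 min over 48°C-58°C, and extracted in PBS with 0.5% NP-40 at 4°C. Values, from duplicates, describe thermal stability against control samples on a log2 fold-change scale.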

Sequence of UniProt Q96JI7 (Q96JI7 whole entry, looked up): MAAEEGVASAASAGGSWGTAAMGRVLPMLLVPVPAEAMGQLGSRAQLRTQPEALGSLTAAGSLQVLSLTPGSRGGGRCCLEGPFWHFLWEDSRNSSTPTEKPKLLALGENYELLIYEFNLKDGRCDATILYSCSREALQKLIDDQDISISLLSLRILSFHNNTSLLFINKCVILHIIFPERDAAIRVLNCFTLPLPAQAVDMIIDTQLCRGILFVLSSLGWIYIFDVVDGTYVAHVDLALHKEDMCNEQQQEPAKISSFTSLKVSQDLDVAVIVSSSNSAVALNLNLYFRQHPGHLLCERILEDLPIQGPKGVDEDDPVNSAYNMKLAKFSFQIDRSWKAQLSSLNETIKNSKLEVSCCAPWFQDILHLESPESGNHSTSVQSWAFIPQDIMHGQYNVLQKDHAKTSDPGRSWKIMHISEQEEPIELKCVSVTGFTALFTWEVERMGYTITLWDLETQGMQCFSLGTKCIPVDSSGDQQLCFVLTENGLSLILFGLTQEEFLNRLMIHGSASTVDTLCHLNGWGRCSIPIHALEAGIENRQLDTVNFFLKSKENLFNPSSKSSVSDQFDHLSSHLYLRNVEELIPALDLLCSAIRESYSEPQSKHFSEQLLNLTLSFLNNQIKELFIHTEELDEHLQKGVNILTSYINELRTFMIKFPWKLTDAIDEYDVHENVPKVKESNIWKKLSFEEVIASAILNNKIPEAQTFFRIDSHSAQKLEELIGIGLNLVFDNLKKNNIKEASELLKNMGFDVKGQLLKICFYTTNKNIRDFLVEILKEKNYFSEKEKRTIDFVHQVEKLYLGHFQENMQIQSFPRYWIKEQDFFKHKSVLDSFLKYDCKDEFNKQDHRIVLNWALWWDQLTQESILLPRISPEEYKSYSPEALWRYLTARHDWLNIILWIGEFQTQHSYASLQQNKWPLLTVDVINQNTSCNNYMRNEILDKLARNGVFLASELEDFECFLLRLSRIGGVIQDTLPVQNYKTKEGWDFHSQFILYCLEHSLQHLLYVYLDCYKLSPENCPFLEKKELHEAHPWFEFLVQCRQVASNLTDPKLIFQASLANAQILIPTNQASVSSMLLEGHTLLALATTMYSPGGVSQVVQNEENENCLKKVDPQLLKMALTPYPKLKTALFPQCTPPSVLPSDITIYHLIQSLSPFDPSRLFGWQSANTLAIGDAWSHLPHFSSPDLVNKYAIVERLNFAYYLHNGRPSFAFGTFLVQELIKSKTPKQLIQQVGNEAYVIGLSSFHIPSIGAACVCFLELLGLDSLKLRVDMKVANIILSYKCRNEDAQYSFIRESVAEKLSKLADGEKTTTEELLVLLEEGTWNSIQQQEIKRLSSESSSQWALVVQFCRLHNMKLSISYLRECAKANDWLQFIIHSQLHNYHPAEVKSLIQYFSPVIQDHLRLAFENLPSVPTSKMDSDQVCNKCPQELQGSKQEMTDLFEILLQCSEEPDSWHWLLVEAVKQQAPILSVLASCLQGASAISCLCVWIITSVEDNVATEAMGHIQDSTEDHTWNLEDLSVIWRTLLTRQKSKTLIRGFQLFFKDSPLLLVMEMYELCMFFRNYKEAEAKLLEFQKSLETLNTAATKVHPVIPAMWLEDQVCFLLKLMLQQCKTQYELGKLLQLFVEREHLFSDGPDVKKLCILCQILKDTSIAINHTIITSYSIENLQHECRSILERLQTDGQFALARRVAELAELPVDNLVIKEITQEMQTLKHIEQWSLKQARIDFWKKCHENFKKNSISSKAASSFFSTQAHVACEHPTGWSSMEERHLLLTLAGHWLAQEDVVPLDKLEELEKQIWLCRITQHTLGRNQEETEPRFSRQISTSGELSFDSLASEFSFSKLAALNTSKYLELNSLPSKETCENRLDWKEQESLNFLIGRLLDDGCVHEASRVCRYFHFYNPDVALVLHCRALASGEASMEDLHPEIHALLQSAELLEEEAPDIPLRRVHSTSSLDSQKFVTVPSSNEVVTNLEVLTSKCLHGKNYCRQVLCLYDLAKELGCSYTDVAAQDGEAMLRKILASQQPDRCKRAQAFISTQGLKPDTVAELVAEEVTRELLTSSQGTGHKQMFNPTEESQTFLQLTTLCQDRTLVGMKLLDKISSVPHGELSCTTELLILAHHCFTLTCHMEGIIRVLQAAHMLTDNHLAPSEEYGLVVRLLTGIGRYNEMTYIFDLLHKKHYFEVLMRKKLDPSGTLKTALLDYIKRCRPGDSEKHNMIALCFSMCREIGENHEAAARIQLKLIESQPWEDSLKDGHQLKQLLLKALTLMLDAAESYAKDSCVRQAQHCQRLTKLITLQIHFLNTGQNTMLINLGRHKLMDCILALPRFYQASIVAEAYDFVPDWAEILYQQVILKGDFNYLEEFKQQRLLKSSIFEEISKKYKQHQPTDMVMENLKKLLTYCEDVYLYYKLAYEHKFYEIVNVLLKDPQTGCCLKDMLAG
Sequence of UniProt P08240 (P08240 whole entry, looked up): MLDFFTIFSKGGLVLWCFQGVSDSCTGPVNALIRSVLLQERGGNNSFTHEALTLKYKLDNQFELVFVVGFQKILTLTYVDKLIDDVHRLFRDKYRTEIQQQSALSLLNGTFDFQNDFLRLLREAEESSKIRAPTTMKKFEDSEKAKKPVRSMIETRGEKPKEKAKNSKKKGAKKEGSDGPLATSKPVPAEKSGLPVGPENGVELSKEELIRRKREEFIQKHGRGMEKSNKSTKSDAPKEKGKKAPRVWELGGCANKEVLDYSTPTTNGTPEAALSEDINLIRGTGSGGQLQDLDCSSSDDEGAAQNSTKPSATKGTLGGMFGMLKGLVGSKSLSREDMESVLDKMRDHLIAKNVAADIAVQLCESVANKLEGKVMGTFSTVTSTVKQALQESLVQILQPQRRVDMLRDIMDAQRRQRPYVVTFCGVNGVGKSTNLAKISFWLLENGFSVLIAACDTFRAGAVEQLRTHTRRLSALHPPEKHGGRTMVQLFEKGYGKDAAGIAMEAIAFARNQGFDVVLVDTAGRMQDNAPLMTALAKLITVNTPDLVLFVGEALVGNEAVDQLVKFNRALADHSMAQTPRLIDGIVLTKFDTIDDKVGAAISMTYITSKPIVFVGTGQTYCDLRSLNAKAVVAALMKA
Sequence of UniProt Q9P289 (Q9P289 whole entry, looked up): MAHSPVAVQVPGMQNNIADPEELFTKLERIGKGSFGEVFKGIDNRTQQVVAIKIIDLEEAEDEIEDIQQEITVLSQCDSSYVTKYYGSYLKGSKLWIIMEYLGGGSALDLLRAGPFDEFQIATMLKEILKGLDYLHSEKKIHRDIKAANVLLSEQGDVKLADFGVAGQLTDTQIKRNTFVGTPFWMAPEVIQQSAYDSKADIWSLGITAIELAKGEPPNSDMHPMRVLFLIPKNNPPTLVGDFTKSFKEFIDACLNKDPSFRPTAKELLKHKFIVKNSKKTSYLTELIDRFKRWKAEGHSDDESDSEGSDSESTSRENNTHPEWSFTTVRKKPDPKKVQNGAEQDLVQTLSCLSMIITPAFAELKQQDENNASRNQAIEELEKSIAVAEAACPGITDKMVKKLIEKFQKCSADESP
Sequence of UniProt P30626 (P30626 whole entry, looked up): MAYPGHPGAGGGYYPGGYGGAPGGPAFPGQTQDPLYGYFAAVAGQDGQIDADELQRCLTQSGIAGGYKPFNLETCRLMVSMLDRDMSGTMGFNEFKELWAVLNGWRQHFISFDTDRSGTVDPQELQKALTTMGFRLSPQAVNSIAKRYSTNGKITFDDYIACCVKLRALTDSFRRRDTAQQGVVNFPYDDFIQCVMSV
Sequence of UniProt Q96BW9 (Q96BW9 whole entry, looked up): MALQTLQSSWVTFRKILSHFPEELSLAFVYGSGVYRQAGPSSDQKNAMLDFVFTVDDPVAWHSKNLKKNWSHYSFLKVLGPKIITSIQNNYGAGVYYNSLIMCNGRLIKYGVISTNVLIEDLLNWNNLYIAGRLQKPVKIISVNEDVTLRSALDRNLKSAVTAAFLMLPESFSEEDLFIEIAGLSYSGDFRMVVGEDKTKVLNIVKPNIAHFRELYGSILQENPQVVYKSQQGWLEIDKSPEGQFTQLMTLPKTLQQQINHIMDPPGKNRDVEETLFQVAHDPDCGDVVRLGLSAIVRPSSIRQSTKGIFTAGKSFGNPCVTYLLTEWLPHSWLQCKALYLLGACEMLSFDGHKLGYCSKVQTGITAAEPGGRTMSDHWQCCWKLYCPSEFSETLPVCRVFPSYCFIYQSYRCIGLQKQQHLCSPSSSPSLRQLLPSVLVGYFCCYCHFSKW
Sequence of UniProt Q13043 (Q13043 whole entry, looked up): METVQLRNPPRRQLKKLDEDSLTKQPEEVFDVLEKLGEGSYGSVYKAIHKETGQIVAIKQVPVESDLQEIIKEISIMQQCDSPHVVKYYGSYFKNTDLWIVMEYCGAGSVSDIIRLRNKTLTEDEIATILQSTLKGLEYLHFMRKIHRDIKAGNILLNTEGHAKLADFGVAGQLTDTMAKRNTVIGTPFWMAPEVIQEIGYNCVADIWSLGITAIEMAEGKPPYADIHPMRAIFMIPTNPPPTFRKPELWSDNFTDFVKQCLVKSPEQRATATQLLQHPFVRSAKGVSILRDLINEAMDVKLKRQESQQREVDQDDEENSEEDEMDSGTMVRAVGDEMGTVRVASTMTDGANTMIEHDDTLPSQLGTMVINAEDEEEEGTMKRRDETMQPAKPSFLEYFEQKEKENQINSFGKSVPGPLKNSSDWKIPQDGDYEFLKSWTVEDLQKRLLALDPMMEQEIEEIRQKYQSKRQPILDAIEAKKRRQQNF
Sequence of UniProt Q9BSF4 (Q9BSF4 whole entry, looked up): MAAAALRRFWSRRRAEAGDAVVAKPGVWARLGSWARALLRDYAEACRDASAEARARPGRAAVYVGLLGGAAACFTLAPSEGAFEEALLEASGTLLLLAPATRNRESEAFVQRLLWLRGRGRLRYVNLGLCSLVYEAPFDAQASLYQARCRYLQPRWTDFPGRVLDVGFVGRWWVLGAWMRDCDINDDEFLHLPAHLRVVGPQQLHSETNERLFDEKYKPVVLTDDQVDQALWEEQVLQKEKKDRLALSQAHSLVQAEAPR

Target | log2 fold change
TERF2IP (UniProt Q9NYB0) | 0.025 (inactive)
TGFBR1 isoform 2 (UniProt P36897) | -0.041 (inactive)
SLC25A39 (UniProt Q9BZJ4) | 0.224 (inactive)
SLC27A2 (UniProt O14975) | -0.052 (inactive)
STAT5B (UniProt P51692) | -0.094 (inactive)
TBC1D15 isoform 3 (UniProt Q8TC07) | -0.06 (inactive)
TELO2 (UniProt Q9Y4R8) | -0.125 (inactive)
SQSTM1 (UniProt Q13501) | 0.058 (inactive)
TBC1D5 isoform 2 (UniProt Q92609) | 0.003 (inactive)
SRI (UniProt P30626) | 0.023 (inactive)
STAT3 (UniProt P40763) | -0.039 (inactive)
SRPRA (UniProt P08240) | -0.002 (inactive)
TAOK1 (UniProt Q7L7X3) | 0.011 (inactive)
STK26 (UniProt Q9P289) | 0.009 (inactive)
STK4 (UniProt Q13043) | 0.015 (inactive)
STXBP2 isoform 3 (UniProt Q15833) | -0.066 (inactive)
SRPRB (UniProt Q9Y5M8) | -0.03 (inactive)
TIMM29 (UniProt Q9BSF4) | 0.073 (inactive)
SPG11 (UniProt Q96JI7) | 0.331 (inactive)
SLC25A36 (UniProt Q96CQ1) | 0.001 (inactive)
SLC25A42 (UniProt Q86VD7) | 0.043 (inactive)
TAMM41 isoform 3 (UniProt Q96BW9) | 0.112 (inactive)
